# Results filed as inconclusive are left out. Activity calls are given as the source filed them. Rule for the calls, unless noted: active = hit-call score of the fitted dose curve at least 0.9, where 1 is the maximum; inactive = score below 0.9.
# Key:
# [1] = CCTE_Harrill_HTTr_Viability_MCF7: CCTE's 6-hour Cell Viability Assessment for the High-Throughput Transcriptomics (HTTr) Platform, in MCF-7 cells cultured in DMEM + 10% fetal bovine serum, Harrill Lab (AID 2284010)
# In short: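 Eight-point concentration series, six-hour exposure. Propidium iodide exclusion imaged to assess membrane integrity as a cytotoxicity readout; bidirectional fitting was done with DMSO as negative control and activity baseline.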
# [2] = CCTE_Harrill_HTTr_Apoptosis_MCF7: CCTE's 6-hour Apoptosis Assessment for the High-Throughput Transcriptomics (HTTr) Platform, in MCF-7 cells cultured in DMEM + 10% fetal bovine serum, Harrill Lab (AID 2284011)
# In short: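 High-content imaging of CellEvent Caspase 3/7 Green signal follows a six-hour exposure, with eight concentrations per chemical. MCF-7 cells grown in DMEM plus 10% fetal bovine serum; activity fitted in both directions against DMSO.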
# [3] = CCTE_Shafer_MEA_acute_spike_number: CCTE's Neural Acute Assay for Total Number of Spikes, Shafer Lab (AID 2284008);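 for AC50: curve fitted for decrease in spike count so AC50 reflects inhibitors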
# In short: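 Total spike count from 40 min recordings before and during compound exposure (0.03-40 uM), given as per-well percent change. Cortical cultures from rat, DIV 13 or 15, 37 C; adaptive detection threshold 8x rms noise.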
# [4] = CCTE_Shafer_MEA_acute_burst_number: CCTE's Neural Acute Assay for Single-Electrode Bursts, Shafer Lab (AID 2284013)
# In short: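 Percent change in single-electrode burst number per well, from 40-min recordings taken before and after adding compound (0.03-40 uM) to primary rat cortical neurons on MEA plates at DIV 13 or 15, 37 C.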
# [5] = CCTE_Shafer_MEA_acute_burst_duration_mean: CCTE's Neural Acute Assay for Mean Burst Duration, Shafer Lab (AID 2284014);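 note: hits are decreases in mean burst duration relative to DMSO controls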
# In short: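 Rat cortical cultures, DIV 13/15; 40 min baseline, then 40 min with compound (0.03-40 uM), 37 C. Spikes: 300-5000 Hz band-pass, 8x rms threshold. Read-out: % change in mean single-electrode burst duration, DMSO-referenced, loss direction.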
# [6] = CCTE_Simmons_MITO_basal_resp_rate: CCTE's HepG2 Seahorse XF Respirometric Screening Assay at Basal Respiratory State, Simmons Lab (AID 2284001); settings: actives raise or lower the signal
# In short: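 Basal-phase OCR of HepG2 cells on a Seahorse XF96, analysed by bidirectional fit relative to DMSO vehicle; chemicals at 7 concentrations, 125 nM–100 uM final; three biological replicates; fenpyroximate and 2,4-dinitrophenol positive controls.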
# [7] = CCTE_Simmons_MITO_max_resp_rate: CCTE's HepG2 Seahorse XF Respirometric Screening Assay at Maximal Respiratory State [uncoupled], Simmons Lab (AID 2284002); settings: actives raise or lower the signal
# In short: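 Maximal (FCCP-uncoupled) respiration rate in HepG2, from Seahorse kinetic OCR over 72 min at 6 min cycles. Compounds at 125 nM–100 uM final, 7 points, three biological replicates; both directions fit relative to DMSO.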
# [8] = CCTE_Simmons_MITO_inhib_resp_rate: CCTE's HepG2 Seahorse XF Respirometric Screening Assay at Inhibited Respiratory State [full ETC block], Simmons Lab (AID 2284006); settings: actives raise or lower the signal
# In short: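 Test chemicals at seven final concentrations (125 nM–100 uM) in three biological replicates, with DMSO as vehicle. HepG2 oxygen consumption was then tracked on a Seahorse XF96 for 72 min through FCCP and rotenone/antimycin A phases, with the inhibited-phase rate as the endpoint.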
# [9] = CCTE_Simmons_MITO_viability: CellTiter-Glo Viability Assessment for CCTE's HepG2 Seahorse XF Respirometric Screening Assay [post-hoc], Simmons Lab (AID 2284007; active = hit-call score of the fitted dose curve at least 0.9, where 1 is the maximum;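 note: cells exposed to chemical for 90 min before the ATP read; actives lower ATP signal relative to DMSO baseline meaning reduced viability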)
# In short: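 Post-hoc viability check on the HepG2 respirometry plates: luciferase-based ATP signal measured once, after 90 min compound exposure spanning 125 nM–100 uM final. Activity was referenced to DMSO as baseline.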
# [10] = CCTE_Harrill_HTTr_CellCount_MCF7: CCTE's Cell Proliferation Assessment for the High-Throughput Transcriptomics (HTTr) Platform, Harrill Lab (AID 2284012; active = hit-call score of the fitted dose curve at least 0.9, where 1 is the maximum;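 note: count of Hoechst-stained nuclei per well by high-content imaging in MCF-7 cells; cells exposed to compound for six hours; intended direction is loss of nuclei count meaning fewer cells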)
# In short: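 For this full-screen endpoint, MCF-7 cultures received eight compound dilutions for six hours. Well nuclei counts from Hoechst imaging were analyzed relative to DMSO.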
compound,measurement,setting,value
c1ccc2c(c1)-c1ccc3ccc4cccc5cc-2c1c3c45,outcome,[1],inactive
same,outcome,[2],inactive
CCCO[Si](OCCC)(OCCC)OCCC,outcome,[3],inactive
same,outcome,[4],inactive
same,outcome,[5],inactive
CCOC(=O)C=Cc1ccccc1,outcome,[1],inactive
same,outcome,[2],inactive
C[C@]12CC[C@@H]3c4ccc(O)cc4CC[C@H]3[C@@H]1CC[C@@H]2O,AC50,[6],27100 nM (active)
same,outcome,[7],inactive
same,outcome,[8],inactive
same,AC50,[9],27000 nM (active)
same,outcome,[1],inactive
same,outcome,[2],inactive
CC(=O)CCc1ccc(O)cc1,outcome,[1],inactive
same,outcome,[2],inactive
CC1=CCC(=C(C)C)CC1,outcome,[1],inactive
same,outcome,[2],inactive
CC(C)(CO)CO,outcome,[3],inactive
same,outcome,[4],inactive
same,outcome,[5],inactive
CCCCN(CCO)CCO,outcome,[3],inactive
same,outcome,[4],inactive
same,outcome,[5],inactive
CC(=O)c1ccc(C)cc1,AC50,[3],3 nM (active)
same,AC50,[4],3 nM (active)
same,outcome,[5],inactive
CCn1cc(C(=O)O)c(=O)c2ccc(C)nc21,AC50,[3],3 nM (active)
same,outcome,[1],inactive
same,outcome,[2],inactive
same,outcome,[10],inactive
same,AC50,[4],3 nM (active)
same,outcome,[5],inactive
C=CC(C)CCCC(C)(C)O (stereo not given),outcome,[1],inactive
same,outcome,[2],inactive
COC(=O)c1ccc(C(=O)OC)cc1,outcome,[1],inactive
same,outcome,[2],inactive
CCCCCC(=O)O[C@]1(C(C)=O)CC[C@H]2[C@@H]3CCC4=CC(=O)CC[C@]4(C)[C@H]3CC[C@@]21C,outcome,[1],inactive
same,outcome,[2],inactive
c1ccc(OCCOc2ccccc2)cc1,outcome,[3],inactive
same,outcome,[2],inactive
same,outcome,[10],inactive
same,outcome,[4],inactive
same,outcome,[5],inactive
CCOC(=O)COC(=O)c1ccccc1C(=O)OCC,outcome,[1],inactive
same,outcome,[2],inactive
O=C(OCc1ccccc1)c1ccccc1O,outcome,[1],inactive
same,outcome,[2],inactive
CN(C)CCC=C1c2ccccc2CCc2ccccc21,outcome,[1],inactive
same,outcome,[2],inactive
CNC(=C[N+](=O)[O-])NCCSCc1ccc(CN(C)C)o1,outcome,[1],inactive

# Reference: PubChem BioAssay (EPA / NIEHS)
